# The panel holds about 83,000 compounds, 20% with a hit somewhere; the sample as a whole holds those more often.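 Values shown are percent growth following 48 h exposure of cells in 96-well plates to a single concentration of compound; below 10 was considered active.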 Values without a mark were called inactive. Active and inactive are the calls of the source.
# What was measured:
# Assay in all cases: NCI-60 one-dose screen, 48 h (100 = growth as untreated, 0 = no growth, -100 = all killed)
# Conditions in all cases: 10 µM unless noted
# [1] = test system: DU-145 prostate
# [2] = test system: K-562 leukemia
# [3] = test system: MALME-3M melanoma
# [4] = test system: MDA-MB-231 breast
# [5] = test system: RXF 393 renal
# [6] = test system: SF-268 CNS
# [7] = test system: SF-295 CNS
# [8] = test system: SF-539 CNS
# [9] = test system: UACC-257 melanoma
# [10] = test system: M14 melanoma
# [11] = test system: HCT-15 colon
# [12] = test system: HT29 colon
# [13] = test system: SNB-75 CNS
# [14] = test system: SNB-19 CNS
# [15] = test system: U251 CNS
# [16] = test system: PC-3 prostate
# [17] = test system: SK-MEL-5 melanoma
# [18] = test system: UACC-62 melanoma
# [19] = test system: LOX IMVI melanoma
# [20] = test system: SK-MEL-28 melanoma
Structure (SMILES),growth [1],growth [2],growth [3],growth [4],growth [5],growth [6],growth [7],growth [8],growth [9],growth [10],growth [11],growth [12],growth [13],growth [14],growth [15] [%],growth [16],growth [17],growth [18],growth [19],growth [20]
O=c1c2cc(F)ccc2oc2c(NCCNCCO)nc3ccccc3c12,35.8%,-36.9% (active),56.4%,40.4%,34.3%,47.5%,63.6%,46.3%,92%,60.1%,28.1%,16.7%,50.2%,45.1%,36.1,38.6%,61.6%,77.7%,13.8%,50.2%
Clc1cccc(Cl)c1Nc1ccc2nnc(-c3ccncc3)n2n1,111%,57.1%,98.2%,114%,109%,107%,96%,95.7%,97.8%,99.1%,90.9%,106%,99.4%,101%,103,101%,100%,106%,93.2%,105%
COc1cc(C2C3=C(COC3=O)N(CCO)c3cc4c(cc32)OCO4)cc(OC)c1O (stereo not given),11.3%,27.9%,35.3%,54%,13.1%,51.1%,8.07% (active),12.7%,14.5%,9.86% (active),44.8%,8.44% (active),-11.3% (active),41.5%,21.4,29.5%,29.3%,26.2%,40.1%,59.5%
COc1cc(-c2nc3ccccc3o2)cc(CN2CCN(c3ccccc3)CC2)c1O,71.8%,40.1%,63%,69.3%,107%,83.3%,36.2%,94.7%,86.7%,52.5%,43.6%,93.8%,65.7%,82.6%,52.6,40.4%,31.7%,34%,8.05% (active),87.2%
CCOC(=O)c1cnn(CC(O)c2ccc(F)cc2)c1NC(=O)Nc1ccccc1F (stereo not given),102%,97.5%,93.3%,91.2%,108%,99%,91.6%,95.1%,107%,93%,103%,117%,82.2%,98.3%,97.8,81.5%,75.9%,73.8%,101%,101%
CCN1CCN(c2ccc(Nc3ncc4ccc5ncn(C(C)C)c5c4n3)nc2)CC1,-22.7% (active),9.12% (active),-34% (active),0.653% (active),-85.4% (active),-34.2% (active),-17.8% (active),-75.8% (active),0.866% (active),-23.8% (active),-0.238% (active),5.37% (active),-66% (active),9.26% (active),14.1,7.15% (active),-8.75% (active),-17% (active),-33.3% (active),-13.7% (active)
CC(=O)N(CC(O)CO)c1c(I)c(C(=O)NCCO)c(I)c(C(=O)NCC(O)CO)c1I (stereo not given),110%,97%,92.4%,90.5%,103%,105%,118%,100%,103%,92.6%,96.4%,99.9%,95.6%,106%,100,81.3%,–,111%,–,–
O=C1C=CC(=O)N1CCCCCCCCCCN1C(=O)C=CC1=O,80.1%,5.56% (active),70%,104%,76.6%,103%,73.7%,91.1%,76.1%,77.8%,92.4%,63.2%,95.7%,108%,76.9,82.2%,95.8%,102%,42.9%,97%
Cn1c(=O)c2c(-c3ccccc3F)n(-c3ccc4c(c3)OCO4)cc2n(C)c1=O,110%,78.7%,141%,77.1%,83.3%,97.4%,87.9%,92.7%,117%,117%,87.8%,112%,80.9%,99.6%,92.1,74.7%,67.3%,86.2%,95.9%,100%
Oc1cccc(Nc2nc(-c3ccccn3)cs2)c1,122%,93.8%,109%,98%,113%,110%,99.4%,98.3%,110%,111%,78.3%,112%,94.3%,98.8%,101,94.5%,91.1%,–,93.9%,111%
CN(C)c1ccc(/C=C(\C#N)c2cc3ccccc3n2C)cc1,10.9%,7.77% (active),56.9%,20.1%,10.5%,47.5%,7.63% (active),-12.5% (active),68.9%,8.17% (active),20.6%,10.3%,20.8%,31%,19.4,34.4%,19.3%,38.5%,31.5%,67.2%
O=C1c2ccccc2-c2cn(Cc3ccccc3)c3cccc(c23)C1c1cccnc1 (stereo not given),60.7%,26.8%,38.9%,52.4%,57.9%,58%,25.9%,54.7%,55%,48.4%,31.2%,4.25% (active),23.2%,54%,25,55.4%,21.7%,47.3%,57.4%,53.9%
O=C(CCc1nnc2sc(/C=C\c3ccccc3)nn12)c1nc2ccccc2[nH]1,98%,2.17% (active),93.8%,83%,108%,107%,83.8%,65.9%,94.9%,90.7%,99.6%,36.8%,87.9%,110%,89.1,77.1%,75.9%,103%,75.3%,93.3%
COc1cc(/C=N/NC(=O)c2cnn3c2NC(c2ccccc2)C3)ccc1OC1CCCC1 (stereo not given),26.5%,18.7%,40.1%,52.7%,-27.9% (active),36.9%,6.52% (active),-15.6% (active),43.4%,22.8%,24.6%,11.8%,-13.7% (active),39.1%,33,10.1%,25.6%,23.8%,21.7%,40.3%
O=C(c1cnn2c1NC(c1ccc(F)cc1)C2)N1CCCCC1 (stereo not given),103%,103%,97.7%,106%,111%,96.7%,103%,97.8%,96.3%,101%,102%,103%,84.8%,100%,97.1,96.9%,97.8%,–,103%,103%
COc1ccc(-c2nc3sc(C)cn3c2/C=C/C(=O)c2cc(OC)c(OC)c(OC)c2)cc1,82.2%,75.6%,39.3%,39.5%,84.5%,73.4%,51.3%,77.6%,50.8%,43%,48.1%,60.1%,55.8%,75.6%,47.1,19%,4.08% (active),36.7%,48.8%,41.4%

# — PubChem BioAssay (NCI)
